Sampled rows, rich in hits. Any-hit rate of the full collection: about 20%.
Pf growth 96h: Primary qHTS for delayed death inhibitors of the malarial parasite plastid, 96 hour incubation | P. falciparum luciferase reporter growth, 96 h | Potency, µM (highest dose often 28.7 µM), actives largely listed as inhibitors | 320,000 compounds, 6.9% hits | AID 504834, 2011
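Two parasite generations (96 h, 37 C, 5% CO2) of compound exposure in infected erythrocytes (0.05% parasitemia, 2% hematocrit). Luciferase-reporter P. falciparum; decreased luminescence indicates inhibited growth, aimed at apicoplast-acting delayed death.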
HCMV inh: qHTS Assay for inhibitors of the human cytomegalovirus (HCMV). 410,000 compounds, 4.5% hits. HFF cells, HCMV-luciferase reporter, 72 h; hits give low values. AID 1259415, 2018. activity change, negative = inhibition, % at 57.5 µM; in the data active = activity change below about -60%; inconclusive = no clear call, values can overlap the other calls; inactive = above about -39%
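HFF cells seeded 16 h at 37C, treated with compounds, infected with luciferase-reporter HCMV at MOI 1 PFU/cell; luciferase read at 72 h post infection, normalized to buffer-only and Salinomycin controls.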
Shiga inhibitor: A qHTS for Small Molecule Inhibitors of Shiga Toxin; Vero cells, Shiga toxin protein synthesis inhibition reporter; 290,000 compounds, 9.2% hits; inhibition, % at 38.7 µM; in the data active = inhibition mostly above about 28%, no sharp cut-off; inactive = mostly below about 43%
Pf growth 48h: Primary qHTS for delayed death inhibitors of the malarial parasite plastid, 48 hour incubation. AID 504832, 2011. Potency, µM (highest dose often 28.7 µM), hits mostly inhibitors. P. falciparum luciferase growth in erythrocytes, 48 h. 310,000 compounds, 5.9% hits
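Firefly luciferase activity from engineered P. falciparum reports growth; inhibitors lower the luminescent signal. Cultures contained 2% hematocrit erythrocytes at 0.1% final parasitemia.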
CHX counter: Cycloheximide Counterscreen for Small Molecule Inhibitors of Shiga Toxin; cell reporter, cycloheximide protein synthesis inhibition counterscreen; max response, %; 300,000 compounds, 12% hits; in the data active = max response mostly above about 13%, no sharp cut-off; inactive = mostly below about 14%; note: read at 38.3 µM for the half of the compounds with a filed dose
Numbers stand for hits; – = inactive; ? = inconclusive; · = no result given; + = active, no number; ! = repeats disagree; [ ] = remark or other dose. Unless noted, calls come from the whole dose curve; as a rule, active = well fitted inhibition curve with a large enough effect; inconclusive = small, poorly fitted or top-dose-only effect, or another doubt; inactive = no such curve, though single readings can be large or run the other way.

SMILES	Pf growth 96h	HCMV inh	Shiga inhibitor	Pf growth 48h	CHX counter
CNc1ccc(Br)cc(C(=O)/C=C/c2cc(OC)ccc2OC)c1=O	–	-101.9	–	?	–
CCCC(=O)N1CCCC(c2nc(-c3cccc(OC)c3)no2)C1 (centres undefined)	–	–	77	–	32
Cc1c(NC(=O)/C=C/c2cn(-c3ccccc3)nc2-c2ccc(F)cc2)c(=O)n(-c2ccccc2)n1C	9.3µM	–	–	–	–
COc1ccc(Cl)cc1NC(=O)CCc1ccccc1	·	?	–	–	–
Cc1ccc(OCCCCn2nnc3sc4c(c3c2=O)CCCC4)cc1	·	–	·	·	·
CCC(=O)Nc1cc(C(=O)O)ccc1Sc1ccc(C)cc1	?	–	–	–	–
CCOc1ccccc1CNCCc1ccc2c(c1)OCO2	?	–	–	–	–
Cc1ccc(CN2CCN(CC(=O)N3CCC4(CC3)OCCO4)C2=O)cc1	3.7µM	–	–	·	–
CC(Cc1ccccc1)NC(=O)/C=C/c1ccc([N+](=O)[O-])cc1 (centres undefined)	–	–	–	–	–
Cc1ccc(NC(=O)c2oc3ccccc3c2NC(=O)C2CCCO2)cc1C (centres undefined)	?	-82	100	?	42
CCn1c2c(c(=N)c3c1CCC3)CCC2	0.19µM	-84	–	0.47µM	–
Cc1ccccc1C(=O)Nc1ccc(C(=O)O)cc1NC(=O)c1ccccc1C	–	–	–	–	–
CC(C)Nc1nc(Cl)nc(Nc2ccccc2)n1	?	–	53	–	39
COc1ccc(/C=C2\C(=O)N(Cc3ccc(F)cc3)CC(=O)N2Cc2ccccc2)cc1	15µM	–	–	10µM	–
Oc1ccccc1/C=N/NC(=S)NCCc1ccccc1	?	-69.9	–	?	–
Clc1cc2nc[nH]c2cc1Cl	–	–	–	–	–
CC(=O)Nc1cccc(C(=O)OCC(=O)NC(=O)NC2CCCC2)c1	·	–	·	·	·
O=C(Nc1cccnc1)c1cc(-c2ccc(Cl)cc2)on1	–	?	152	–	40
COc1ccc(-c2cc(=O)[nH][nH]2)cc1	–	–	–	·	–
COc1cccc(NC(=O)C2(C)CCN2C(C)C)c1OC (centres undefined)	·	–	·	·	·
Cc1ccc(-c2noc(CSc3nnc(-c4ccncc4)n3-c3ccc(C)cc3)n2)cc1	12µM	–	–	?	–
CC(=O)c1cc(-c2ccc(F)cc2)n(CCC(=O)NCc2ccccc2C)c1C	·	–	·	·	·
COc1ccccc1C(=O)CC(=O)c1ccccc1	?	–	85	–	68
Cc1csc(C)[n+]1CC(=O)c1ccccc1	6.6µM	–	·	?	–
CC(C)(C)NC(=O)C1CCN(S(=O)(=O)c2ccc(Br)cc2)CC1	–	–	–	9.28µM	–
SMILES	Pf growth 96h	HCMV inh	Shiga inhibitor	Pf growth 48h	CHX counter
CCCCn1c(N)c(N(CCOC)C(=O)C2CC(=O)N(c3ccc(CC)cc3)C2)c(=O)[nH]c1=O (centres undefined)	–	–	·	–	·
O=C(NCc1nc2ccccc2[nH]1)C1=C[C@@H](c2ccc(Br)cc2)C[C@@H](OCc2ccc(CO)cc2)O1	?	–	–	?	–
CCN1C(=O)C(CC(=O)Nc2ccc(OC)cc2)N(Cc2ccc(OC)c(OC)c2)C1=S (centres undefined)	?	–	–	10µM	–
COc1ccc(Cl)cc1NC(=O)c1nn(-c2ccc(C)cc2)c(=O)n(C)c1=O	·	–	·	·	·
Brc1cc2c(cc1Cn1c(-c3cncs3)nc3ccccc31)OCO2	?	–	–	?	–
CCc1c(C)nc2nncn2c1NCc1ccccc1	·	–	·	·	·
FC(F)(F)c1ccc(NCc2ccccn2)nc1	–	–	96.7	·	56.4
CCN(CC(=O)Nc1ccc(NC(C)=O)cc1)Cc1c(O)ccc2cc(Br)ccc12	–	–	–	–	–
O=C1Nc2ccccc2-c2nnnn2C1N1CCC(Cc2ccccc2)CC1 (centres undefined)	·	–	·	·	·
COc1ccc2c(c1)c(C(=O)N/N=C/c1cccc(Br)c1)c(C)n2C	?	?	–	?	–
COCCOC1CCN(C(=O)C2CCC(=O)N(CCc3ccccc3)C2)CC1 (centres undefined)	–	–	–	–	–
COC(=O)c1cnc(NNS(=O)(=O)c2ccc(C(F)(F)F)cc2)nc1C(F)(F)F	–	–	–	–	–
Cc1nn(-c2cccc(Cl)c2)c2nc(-c3ccncc3)cc(C(=O)N3CCOCC3)c12	6.57µM	–	–	?	–
COc1ccc(CNC(=O)CCS(=O)(=O)c2ccc3c(c2)NC(=O)C(C)S3)cc1 (centres undefined)	?	–	–	?	–
CCOC(=O)c1cc2c(=O)n3ccccc3nc2n(CC(C)C)c1=NC(=O)C(C)(C)Oc1ccc(Cl)cc1	·	–	·	·	·
CC(=O)Nc1cc(-c2cccnc2)cn2c(-c3ccc(F)cc3)cnc12	·	–	·	·	·
CCCCN1CCc2c([nH]c3c(C)cccc23)C1=O	?	–	69	·	42
CCNC(=S)N/N=C/c1sccc1C	?	·	33.7	?	–
O=c1[nH]c(=S)[nH]c(O)c1N=Nc1ccc(OC(F)F)cc1	–	?	–	–	–
COCCNc1c(-c2ccc(OC)cc2)nc2ccc(Cl)cn12	–	–	62	–	–
CN(c1ccccc1)S(=O)(=O)c1cccc(NC(=O)CC(C)(C)C)c1	12µM	–	–	–	–
CCOc1ccc(S(=O)(=O)c2c(C(=O)c3ccccc3)cnc3cc4c(cc23)OCCO4)cc1	?	-76	–	?	–
O=C1Nc2ccccc2/C1=C/c1cnc(-c2ccccc2)[nH]1	–	–	53.4	–	59.4
COc1ccccc1NC(=O)c1oc2ccccc2c1NC(=O)C1CC1	15µM	?	–	12µM	–
Cc1ccccc1CN1CCCC(C(=O)Nc2ccccc2Oc2cccnc2)C1 (centres undefined)	–	–	–	2.6µM	–
SMILES	Pf growth 96h	HCMV inh	Shiga inhibitor	Pf growth 48h	CHX counter
Cc1cc(C)n2nc(Sc3ncccc3[N+](=O)[O-])nc2n1	–	–	–	?	–
Cc1ccc(C)c(/C=N/Nc2ccccn2)c1	–	–	53	–	20
c1ccc(C2=Nc3ccccc3SC2c2nc3ccccc3[nH]2)cc1 (centres undefined)	?	·	87	?	36
O=C(NC1CCCC1)C1c2ccccc2OCC(=O)N1Cc1ccco1 (centres undefined)	·	–	·	·	·
O=C(CCC(=O)Nc1ccccc1)NCCO	–	–	–	–	–
COc1ccc(-c2nn3c(=O)c(C)nnc3s2)cc1	?	·	54.3	?	–
CCC[C@H](/C=C/C(=O)OC(C)(C)C)NC(=O)C(F)(F)F	·	–	·	·	·
O=C(Nc1cccc(F)c1)NC1CC2CCCC(C1)N2C1CC1 (centres undefined)	–	–	–	–	–

Screening results as filed in PubChem BioAssay.
